PMC4336329 (PLoS ONE, 2015)
Hit rate of the full screen: of about 310,000 compounds, about 14,000 (4.5%) showed an effect of 50% or more. Effects have a minus sign here. The sample as a whole holds a higher share of strong results than the screen did.

target: human ether-à-go-go-related gene (hERG) potassium channel (human, UniProt Q12809); test: primary screen, population patch clamp on CHO cells stably expressing hERG; higher = less effect of the substance
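Note: peak tail current of the secondary pulse compared with the same well before compound.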

Chain of human ether-à-go-go-related gene (hERG) potassium channel (Q12809 whole entry, looked up): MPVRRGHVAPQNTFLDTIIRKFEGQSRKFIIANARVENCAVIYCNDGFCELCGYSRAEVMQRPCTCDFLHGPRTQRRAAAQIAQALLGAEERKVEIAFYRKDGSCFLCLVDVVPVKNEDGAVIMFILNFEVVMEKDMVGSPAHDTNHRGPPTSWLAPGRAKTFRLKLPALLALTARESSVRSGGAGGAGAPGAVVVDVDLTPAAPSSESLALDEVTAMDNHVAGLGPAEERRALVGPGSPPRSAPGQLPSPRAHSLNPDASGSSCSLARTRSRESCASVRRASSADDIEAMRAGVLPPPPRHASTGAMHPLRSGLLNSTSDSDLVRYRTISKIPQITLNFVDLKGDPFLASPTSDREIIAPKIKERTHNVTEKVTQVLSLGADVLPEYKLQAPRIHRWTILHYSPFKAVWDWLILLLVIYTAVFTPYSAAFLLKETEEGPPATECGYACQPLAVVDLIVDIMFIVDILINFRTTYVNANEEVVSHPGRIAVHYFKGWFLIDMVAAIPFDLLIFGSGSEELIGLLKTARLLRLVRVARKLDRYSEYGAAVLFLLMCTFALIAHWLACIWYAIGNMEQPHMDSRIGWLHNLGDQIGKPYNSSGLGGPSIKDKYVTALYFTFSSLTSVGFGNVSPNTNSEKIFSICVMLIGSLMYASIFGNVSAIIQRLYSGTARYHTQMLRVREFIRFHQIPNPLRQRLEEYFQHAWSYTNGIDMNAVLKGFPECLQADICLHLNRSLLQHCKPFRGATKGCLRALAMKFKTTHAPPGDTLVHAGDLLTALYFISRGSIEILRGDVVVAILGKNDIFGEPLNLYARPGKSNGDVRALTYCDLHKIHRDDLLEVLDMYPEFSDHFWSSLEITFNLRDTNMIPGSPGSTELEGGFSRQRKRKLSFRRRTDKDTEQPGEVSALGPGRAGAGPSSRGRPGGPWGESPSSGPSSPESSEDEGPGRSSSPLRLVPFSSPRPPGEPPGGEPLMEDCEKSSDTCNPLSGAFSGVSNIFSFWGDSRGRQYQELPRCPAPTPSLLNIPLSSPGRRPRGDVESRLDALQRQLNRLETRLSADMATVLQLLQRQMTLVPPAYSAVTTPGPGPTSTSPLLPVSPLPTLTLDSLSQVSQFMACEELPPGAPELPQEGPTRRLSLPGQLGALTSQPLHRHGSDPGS

| SMILES | hERG current change (%, negative = inhibition) at 10uM [%] |
| --- | --- |
| O=C(NC1CCCCC1)c1ccc(-c2cccc([N+](=O)[O-])c2)o1 | 12.4 |
| O=C(c1cccs1)N1CCC(c2nc(-c3ccc(S(=O)(=O)N4CCOCC4)cc3)no2)CC1 | -68.8 |
| Cc1cc(C)c[n+](-c2[nH]c(=O)sc2/C=N/N=C(\N)[S-])c1 | 22 |
| CCCCC1=CC2=CC(=O)C(C)(OC(=O)CC)C(=O)C2=CN1Cc1ccccc1 (stereo not drawn) | -42.9 |
| CC1CC(C#N)N(N(C)C)C1=C(C#N)C#N (stereo not drawn) | 11.3 |
| Cc1ccc(C(=O)Nc2c(C)cc(-c3ccc(Cl)cc3)oc2=O)cc1 | -6.18 |
| COCCCN(C(=O)CSCC(=O)Nc1cccc(C)c1)c1c(N)n(Cc2ccccc2)c(=O)[nH]c1=O | 11.3 |
| CC(=O)c1ccc(-n2c(C)ccc2-c2ccccc2)cc1 | 1 |
| CC1CCCN(CCCNC(=O)C2CC(=O)N(c3ccc(F)c(Cl)c3)C2)C1 (stereo not drawn) | -37.9 |
| O=C(c1cc(-c2cccs2)nc2ccccc12)N1CCN(S(=O)(=O)c2ccccc2)CC1 | -5.65 |
| CCN1CCN(Cc2oc(CO)cc(=O)c2O)CC1 | -4.6 |
| Cc1ccc(NC(=O)CS(=O)CC(=O)N(C2CCCC2)C(C)C(=O)NC2CCCCC2)cc1 (stereo not drawn) | -22.5 |
| COc1ccc(/C=C(\C#N)C(=O)Nc2cc(S(=O)(=O)N3CCCCC3)ccc2N2CCCCC2)cc1 | 6.92 |
| CC(c1ccccc1)N1C(=O)/C(=C/c2ccncc2)SC1=S (stereo not drawn) | 3.24 |
| CCn1cc(CN2CCC(C(=O)Nc3cccc(-c4cccc(Cl)c4)c3)CC2)c(C)n1 | -78.9 |
| Cc1cccnc1CN1CCN(Cc2nc(C(c3ccccc3)c3ccccc3)no2)CC1 | -56.2 |
| COC(=O)c1c(NC(=O)C2CCCO2)sc2c1CCC2 (stereo not drawn) | -3.4 |
| COc1ccc(OCC(=O)OCC(=O)NCc2ccco2)cc1 | -4.81 |
| Cc1ccc(C(=O)N/C(=C\c2ccccc2)C(=O)NCCCn2ccnc2)cc1 | -84.8 |
| C=CCOC(=O)C1=C[C@H](c2ccc(C(F)(F)F)cc2)[C@@H](CCCO)[C@H](OCC)O1 | -16.3 |
| CC(C)N1C(=O)N(c2cccc(Cl)c2)C(C)(O)CC1(C)C (stereo not drawn) | 17.5 |
| Cc1cc(=O)n(C)c(=O)n1CCCCCCOc1cccc([N+](=O)[O-])c1 | -69.3 |
| Cc1ccc(S(=O)(=O)NCC(c2cccnc2)N2CCOCC2)cc1 (stereo not drawn) | 5.12 |
| O=C(NCCCc1ccccc1)c1ccccc1O | -0.415 |
